A selection: hits, their analogues and other compounds. The true share with any hit is near 3.3%.
FAK blocker: FAK kinase inhibitors, primary screen, biochemical; Focal adhesion kinase 1 (Homo sapiens), Q05397; biochemical FAK kinase activity assay; inhibition, %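 (tested at 7 µM)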; hit rate 0.84% among 97,000;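 further: 0% = DMSO and 100% = reference compound high control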
ERa SRC1 pot: enhancers of ERα–SRC-1 coactivator binding, primary screen, biochemical, TR-FRET, ERα LBD, low estradiol | Estrogen receptor (Homo sapiens), P03372 | TR-FRET ERalpha-LBD/SRC-Cy5 coactivator binding, 2 h; 100 = basal binding, no effect | coactivator binding (% of control), % at 25.6 µM | hit rate 1.3% among 86,000; in the data active means activity above about 200%;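 further: binding measured in presence of low estradiol as agonist stimulus; 0% = peptide alone without receptor and 100% = receptor with peptide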
Target sequence (P03372 whole entry, looked up, the tested form may be a part): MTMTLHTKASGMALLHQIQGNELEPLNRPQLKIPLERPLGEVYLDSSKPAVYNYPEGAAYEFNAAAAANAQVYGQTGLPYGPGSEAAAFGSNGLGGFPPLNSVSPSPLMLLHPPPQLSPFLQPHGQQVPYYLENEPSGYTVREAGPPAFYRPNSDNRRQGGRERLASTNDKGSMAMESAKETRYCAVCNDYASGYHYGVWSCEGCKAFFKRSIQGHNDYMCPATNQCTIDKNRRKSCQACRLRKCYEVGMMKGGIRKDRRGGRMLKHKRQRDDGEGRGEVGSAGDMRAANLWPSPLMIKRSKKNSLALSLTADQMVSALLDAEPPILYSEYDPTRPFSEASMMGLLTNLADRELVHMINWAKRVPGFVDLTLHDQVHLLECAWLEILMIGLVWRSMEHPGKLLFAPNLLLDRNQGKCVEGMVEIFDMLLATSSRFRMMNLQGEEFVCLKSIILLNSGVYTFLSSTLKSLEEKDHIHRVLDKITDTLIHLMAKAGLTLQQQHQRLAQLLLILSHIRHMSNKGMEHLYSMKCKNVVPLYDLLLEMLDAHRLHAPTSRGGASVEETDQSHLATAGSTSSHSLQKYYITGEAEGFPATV
ERa coact inh: ERα–SRC-1 coactivator interaction inhibitors, primary screen, biochemical, TR-FRET, ERα LBD, estradiol-bound; Estrogen receptor (Homo sapiens), P03372; TR-FRET ER-alpha LBD / SRC-1 peptide; inhibition, % at 25.6 µM; hit rate 1.7% among 86,000; in the data active means inhibition above about 50%;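 further: 0% = receptor plus peptide control and 100% = peptide only without receptor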
Smad3 inh: Smad3/FoxH1 peptide binding inhibitors, primary screen, biochemical, TR-FRET; inhibition, % at 25 µM; TR-FRET Smad3/Dy647-FoxH1 peptide binding, europium anti-His; Mothers against decapentaplegic homolog 3 (Homo sapiens), P84022; hit rate 0.29% among 88,000;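 active means compounds that reduce the energy-transfer binding signal between the protein and its labelled peptide by more than half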;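 further: 0% = Smad3 plus labelled peptide maximal FRET and 100% = peptide-only background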
ERb SRC1 inh: inhibitors of ERβ-SRC1 coactivator interaction, primary screen, biochemical, TR-FRET, ERβ LBD, SRC-1 peptide; Estrogen receptor beta (Homo sapiens), Q92731; TR-FRET ER-beta LBD / SRC1-Cy5 peptide binding; receptor agonist-loaded with 1 µM estradiol; inhibition, % at 25.6 µM; hit rate 1.3% among 86,000; AID 633, 2007;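 active means compounds whose percent inhibition of the receptor-coactivator binding signal exceeds about 50% in the single-dose screen, limit read from the data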;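 further: 0% = receptor plus peptide wells without compound and 100% = peptide-only wells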
FAK inh confirm: FAK kinase inhibitors, retest, confirmation, biochemical; hit rate 28% among 750; inhibition, % at 7 µM; FAK kinase biochemical inhibition assay; shares compounds with FAK blocker; AID 794, 2007
An asterisk follows results filed as active; x = not tested or not shown; [ ] = another dose, or the depositor's remark. Unless noted, no stated cut-off is given here; in the data, active means inhibition above about 19%; inactive means the rest.

SMILES	FAK blocker	ERa SRC1 pot	ERa coact inh	Smad3 inh	ERb SRC1 inh	FAK inh confirm
CCCCc1cc(=O)oc2cc(C)c(CN3CCCC3)c(O)c12	20.8*	69.2	46.5	11.2	16.3	1.1
Nc1nc(N)c2nn(-c3ccc(C(=O)O)cc3)nc2n1	x	x	x	14.7	x	x
CC(=O)NC1=C(OS(=O)(=O)c2ccc(C)cc2)CN(C)C1=O	x	x	x	14.2	x	x
Cc1ccc(OC(=O)c2ccccc2P(=O)(O)O)cc1	50.0*	98.5	-8.5	11.6	-4.8	43.9*
COc1cccc(OC)c1C(=O)OCC(=O)Nc1ccc(OC(F)(F)F)cc1	-1.3	x	x	x	x	x
CC(C)=CC1C(C(=O)Nc2ccc(Br)cn2)C1(C)C (stereo not given)	26.8*	96.3	7.4	-17.1	6.5	8.4
CCOC(=O)c1c(N)sc2c(NC(C)=O)cccc12	5.8	85.2	5.2	-0.5	1.0	x
Cc1nnc(NC(=O)CSc2ncnc3c2cnn3-c2ccccc2C)s1	30.1*	x	x	x	x	2.2
C=C[C@]1(C)C[C@H](OC(=O)CO)[C@]2(C)C3C(=O)CC[C@]3(CC[C@H]2C)[C@H](C)[C@H]1O (stereo not given in full)	x	x	x	9.0	x	x
Cc1ccc(SCN2CCCCC2)cc1 (tested in a mixture with another compound)	x	x	x	38.3	x	x
CCOC(=O)CNC(=O)c1sc2ncnc(N3CCc4ccccc4C3)c2c1C	42.4*	110.1	3.6	1.4	-0.2	33.5*
Cn1c(=O)[nH]c(=O)c2c1nc(N1CCCC1)n2CCCSc1nc2ccccc2o1	x	112.8	-6.0	10.7	-6.8	x
COc1ccc(-n2cnnc2SCC(=O)Nc2cc(C(C)(C)C)nn2-c2ccccc2)cc1	23.4*	99.9	1.8	-12.1	-7.8	12.4
COCCNC(=O)c1ccc2c(=O)n(Cc3ccco3)c(SCC(=O)NC3CCCCC3)nc2c1	32.7*	107.5	7.0	2.5	1.7	1.0
Cc1oc(-c2ccccc2F)nc1CS(=O)(=O)CC(=O)NCc1ccco1	26.9*	22.1	90.7*[fluorescence artefact?]	77.6*	91.3*[fluorescence artefact?]	-0.7
O=C(c1cccc(S(=O)(=O)N2CCCC2)c1)N1CCN(c2ccccc2F)CC1	34.9*	98.7	-2.3	-8.6	-5.5	-1.1
CC(C)CC(=O)Nc1ccc2oc(-c3ccncc3)nc2c1	-3.1	104.8	40.6	-1.3	12.6	x
O=c1[nH]c(=S)c2[nH]c(=O)n(-c3ccccc3)c2[nH]1	x	x	x	39.7	x	x
COc1ccc(-n2nnnc2SCC(=O)Nc2nc3c(s2)CCCC3)cc1	23.8*	101.1	-3.5	-3.8	-9.9	5.8
O=C(/C(=C/c1ccc(Cl)cc1)c1nc2ccccc2[nH]1)c1cccs1	4.3	x	x	x	x	x
CC(C)(C)N1C(=O)Cc2c1nc(N)c1c(N)nc(N3CCCCC3CO)c(C#N)c21 (stereo not given)	55.9*	108.6	3.8	10.1	20.4	0.4
CCOC(=O)c1cnc2ccc(C)cc2c1Nc1ccc(N2CCOCC2)cc1	51.4*	x	x	x	x	22.2*
Cc1ccc2nc(-c3ccc(SCC(=O)O)nc3)[nH]c2c1	-6.6	x	x	x	x	x
Cc1ccc2nc(-c3ccc(NC(=O)CSc4ccccc4)cc3)[nH]c2c1	31.7*	x	x	x	x	12.5
O=P(O)(CCP(=O)(O)c1ccccc1)c1ccccc1	x	x	x	1.2	x	x
SMILES	FAK blocker	ERa SRC1 pot	ERa coact inh	Smad3 inh	ERb SRC1 inh	FAK inh confirm
Cc1ccc(S(=O)(=O)N2CCC(C(=O)N[C@H](C(=O)NC3CCS(=O)(=O)C3)C(C)C)CC2)cc1 (stereo not given in full)	-6.0	x	x	x	x	x
CC(=O)CSc1nc(C(F)(F)F)cc(=O)n1-c1ccccc1	56.2*	x	x	x	x	-2.0
O=C(NNC(=O)c1cc2cc3ccccc3nc2s1)c1ccc(F)cc1	25.9*	x	x	x	x	2.6
CS(=O)(=O)N(CC(=O)N1CCOCC1)Cc1ccccc1	34.5*	102.5	-3.7	7.8	37.8	0.7
COc1ccc2nc(-c3cccc(N)c3)[nH]c2c1	2.1	110.8	-2.0	9.8	2.8	x
CC(=O)/C=C1\SC(CC(=O)O)C(=O)N1c1ccccc1 (stereo not given)	1.0	x	x	x	x	x
Cn1c(=O)[nH]c(=O)c2c1nc(Br)n2CCCSc1nc2ccccc2o1	18.8*	84.0	0.3	2.1	2.3	1.2
N#CC(C(=O)O)=C1CCCC1	1.1	93.4	14.2	-5.8	20.2	x
COc1ccc(N(CC(=O)NCc2ccco2)S(C)(=O)=O)cc1OC	-1.7	106.6	-4.8	-11.2	-0.2	x
CN[C@@H](c1ccncc1)[C@@H](NC)c1ccncc1	x	x	x	-10.0	x	x
CN1C(=O)/C(=C/c2cn(CC(=O)N3CCCCC3)c3ccccc23)c2ccccc21	26.1*	96.0	-10.0	7.1	47.9	27.9*
Nc1ncnc2c1ncn2[C@H]1O[C@@H](C(=O)OCCO)[C@H](O)[C@H]1O	x	x	x	16.7	x	x
CC(C)=N[C@H](C(=O)O)C(C)(C)S	x	x	x	19.9	x	x
COc1ccc(CCNC(=O)c2ccc3nc(-c4ccco4)c(-c4ccco4)nc3c2)cc1OC	54.4*	36.0	90.1*[fluorescence artefact?]	-1.3	93.8*[fluorescence artefact?]	1.9
COc1ccc(/C=N/NC(=O)c2[nH]ncc2Br)c(OC)c1	16.2	x	x	x	x	x
CCCSC1=N/C(=C\C=C\c2ccco2)C(=O)S1	24.5*	62.0	74.6*[fluorescence artefact?]	2.9	63.0*	4.5
O=C1SC(SCc2ccccc2)=N/C1=C\c1ccco1	2.2	103.0	-12.8	7.9	-12.7	x
Cc1n[nH]c(C)c1CCc1nc2c3ccccc3nc(SCC(N)=O)n2n1	0.1	106.7	-8.5	1.7	-16.6	x
Cc1ccc(-n2nnnc2SCC(=O)Nc2ccc3c(c2)OCCO3)cc1C	0.6	124.1	19.6	0.2	2.5	x
CN(CCO)c1nc(N)c2c(N)nc3c(c2c1C#N)CC(=O)N3C1CCCC1	35.2*	56.9	23.5	8.2	34.3	-0.2
O=C(O)[C@H]([C@H]1NCCS1)N1C(=O)c2ccccc2C1=O	x	x	x	0.7	x	x
CC1=C([N+](=O)[O-])C(c2ccccc2)C2=C(N1)c1ccccc1C2=O (stereo not given)	24.9*	x	x	x	x	14.6
CC1=CC(C)(C)N2C(=O)C3(C(C#N)=C(N)Oc4cc(O)ccc43)c3c(C)c(C)cc1c32 (stereo not given)	-3.2	59.4	4.5	11.8	16.5	x
COc1ccc2c(c1)CN([C@H](C)[C@@H]1CC[C@@H]3[C@H]4CC[C@H]5C[C@@H](O)CC[C@]5(C)[C@@H]4CC[C@]31C)CO2	x	x	x	30.9	x	x
